From PubChem BioAssay AID651812 (National Center for Advancing Translational Sciences (NCATS), 2012) come the findings set out here.

Structures are written as SMILES. About 650 (31%) of roughly 2,100 compounds were called active. Inconclusive results (about 16%) are left out. Calls follow the shape of the dose curve; as a rule, active = well fitted inhibition curve with a large enough effect; inconclusive = small, poorly fitted or top-dose-only effect; inactive = flat fitted curve, though single readings scatter. This is one part of the list. Where a call stands in place of a potency, no number is given.
Potency is read from the fitted curve at half-maximal effect.

The experiment in a line: qHTS for inhibitors of Vif-A3G interactions: Cherry picks. Also: nearly all actives have a fitted effect of over 80% in size. The conditions noted are these: HeLa A3G-eYFP + Vif (tagged APOBEC3G with the HIV-1 protein that degrades it), 24 h; Potency: eYFP fluorescence increase; series mostly up to 36.9 µM. A digest of the protocol:
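HeLa cells stably expressing A3G-eYFP and Vif, cultured overnight then exposed to compounds at several concentrations for 24 hours at 37 C, 5% CO2; cellular yellow fluorescence (488 nm ex, 500-530 nm em) imaged on Acumen, MG132 positive control.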
A general note: qHTS replaces the single test concentration by a dilution series.
Regarding `Cc1c(C(=O)C(=O)N2CCCc3ccccc32)c2ccccc2n1C`, the Potency result was “inactive”. For the compound `O=C(C[n+]1cccc2cc(Cl)ccc21)c1ccc2ccccc2c1`, the Potency was 23.1 µM (active). As for `COc1ccc(COc2cc(-c3cccc(OC)c3)nc3ccc(NC(=O)C(C)C)cc23)cc1`, the Potency result was “inactive”. Turning to `CC(CC(=O)Nc1ccc2c(c1)c(=O)n(C)n2Cc1ccc(F)cc1)c1ccccc1` (stereo not drawn), the Potency entry was “inactive”. Turning to `CCCOc1ccc(C(=O)Nc2cccc(NC(=O)c3ccc(Cl)cc3Cl)c2)cc1`, the Potency was 10.3 µM (active).

With `CCOc1ccc(S(=O)(=O)Nc2cc3c(C(=O)OC)c(COC)oc3c3ccccc23)cc1`, the Potency entry is “inactive”. Regarding `c1ccc2c(c1)nc(N1CCOCC1)c1nnnn12`, the Potency result is “inactive”. Take `COc1ccccc1-c1nnc2sc(-c3cc4ccccc4o3)nn12`: the Potency result was “inactive”. Regarding `CC1(C)CCN2CCC(C)(C)c3c(O)ccc1c32`, the Potency is 14 µM (active). Turning to `COc1cc(C2C(C#N)=C(N)Oc3cc(O)ccc32)cc2c1OCO2` (stereo not drawn), the Potency result was “inactive”. As to `CC(=O)Nc1ccc(S(=O)(=O)N2c3ccccc3C(C)=CC2(C)C)cc1`, the Potency entry is “inactive”. Take `O=C(NC(=S)N1CCN(c2ccccn2)CC1)c1ccccc1`: the Potency result was “inactive”. Then `COc1ccc(NC(=O)c2c(Cl)n(C)c3ccccc23)cc1`, with “inactive”; and `CN(/N=C/c1ccc(-c2ccc([N+](=O)[O-])cc2)o1)c1ccccc1`, with 1.64 µM (active); and `CCSC1=NSC2=NC(=O)/C(=C\c3coc4ccccc4c3=O)C(=N)N12`, with 23.1 µM (active). For the compound `O=C(NN(c1ccccc1)c1ccccc1)c1ccc([N+](=O)[O-])o1`, the Potency entry is “inactive”. Regarding `N#C/C(=C\c1cccc(O)c1)c1nc2ccccc2o1`, the Potency is 3.14 µM (active). In the case of `CN1C/C(=C/c2cccnc2)C(=O)/C(=C/c2cccnc2)C1`, the Potency entry was “inactive”. As for `CCOC(=O)N1C/C(=C\c2ccccc2)C(=O)/C(=C/c2ccccc2)C1`, the Potency result was “inactive”. For the compound `CCN(CC)c1ccc2c(c1)oc(=O)c1c(Cl)cc(=O)oc12`, the Potency is 23.1 µM (active).

As for `Cc1ccccc1OCC(=O)N/N=C/c1ccc(N(C)C)cc1`, the Potency entry is “inactive”.

Consider `O=c1c2ccccc2sc2ccc(NCCCN3CCOCC3)cc12`, for which the Potency is 18.4 µM (active). Consider `N#C/C(=C\c1ccc(N2CCOCC2)o1)C(=O)NCCc1ccccc1`, for which the Potency was 23.1 µM (active). Consider `Cc1ccc2c(c1)C=CC(C#N)N2C(=O)c1ccccc1` (stereo not drawn), for which the Potency result is “inactive”.

As to `COC(=O)c1sccc1S(=O)(=O)N(CC(=O)Nc1cc(F)ccc1F)c1ccc(C)c(C)c1`, the Potency entry is “inactive”. As for `Cc1ccc(C(=O)c2cc([N+](=O)[O-])ccc2N2CCOCC2)cc1C`, the Potency entry is “inactive”. Regarding `COc1ccc(-c2nnc(NC(=O)c3ccc([N+](=O)[O-])o3)o2)c(OC)c1`, the Potency entry is “inactive”.

`COc1cc(/C=C2\COC/C(=C\c3cc(OC)c(OC)c(OC)c3)C2=O)cc(OC)c1OC`: the Potency entry is “inactive”. For `CCS(=O)(=O)N1CCc2cc(C(=O)N3CCN(c4cccc(C(F)(F)F)c4)CC3)ccc21` the value was “inactive”; for `C=CCN1C(=O)C2(NNc3ccccc3O2)c2ccccc21` (stereo not drawn), 12.5 µM (active). On to `Cc1nonc1NC(=O)CSc1nc2c(C)cccc2cc1C#N`, for which the Potency is 18.4 µM (active). Then `O=C(N/N=C/C=C/c1ccco1)c1ccncc1`, with “inactive”; and `O=c1[nH]c(/C=C/c2cccc3ccccc23)nc2ccccc12`, with 18.4 µM (active); and `N#CCC(=O)N/N=C/c1ccc(N2N=C(c3ccccc3)CC2c2ccccc2)cc1` (stereo not drawn), with 20.6 µM (active). `C[C@H]1CN([C@@H](C)CO)C(=O)Cc2cc(NC(=O)CCC(F)(F)F)ccc2O[C@H]1CN(C)S(=O)(=O)c1ccc(F)cc1`: the Potency result is “inactive”. For `COc1ccc(-n2nnnc2S(=O)(=O)Cc2ccc(C(=O)O)cc2)cc1`, the Potency result is “inactive”. Regarding `CCNc1ccc(Br)cc(C(=O)/C=C/c2ccc3c(c2)OCO3)c1=O`, the Potency was 18.4 µM (active).

For `CN(C)c1ccc(/C=C2\NC(=S)N(Cc3ccccc3)C2=O)cc1`, the Potency is 9.94 µM (active). Consider `COc1ccc(C(=O)Nc2ccc3c(c2)N(C)C(=O)c2ccccc2S3)cc1OC`, for which the Potency result was “inactive”.

As to `COc1cc(C2Oc3ccccc3C=C2[N+](=O)[O-])cc(OC)c1OC` (stereo not drawn), the Potency entry was “inactive”. For `COc1cc(/C=C2\C(=N)N3N=CSC3=NC2=O)cc(Br)c1OC(=O)c1ccco1`, the Potency entry is “inactive”. For `CCOC(=O)CSC1=C(C#N)C(c2ccc(C)s2)CC(=O)N1` (stereo not drawn) the value was “inactive”; for `CC(=O)Nc1cccc(-c2cc(NC=O)c3ncc(-c4ccc(F)c(Cl)c4)n3c2)c1`, “inactive”; for `COc1ccc(-c2cnc3c(c2)CCC3(C#N)C#N)cc1`, “inactive”. For `COc1cccc(C(=O)c2sc3nc(-c4ccccc4)cc(C(F)(F)F)c3c2N)c1` the value was 1.64 µM (active); for `N#Cc1ccc(-c2ccco2)nc1SCc1ccccc1`, “inactive”; for `CC(NC(=O)/C(C#N)=C/c1ccc([N+](=O)[O-])o1)c1ccccc1` (stereo not drawn), 16.4 µM (active). Consider `CN(C)c1ccc(Nc2nc3ccccc3n3nnnc23)cc1`, for which the Potency entry was “inactive”.

Take `CN(C)c1ccc(/C=C/c2ccnc3ccccc23)cc1`: the Potency is 18.4 µM (active).

For `COc1ccc(N2C(=O)NC3CC2(C)Oc2ccccc23)cc1OC` (stereo not drawn), the Potency result was “inactive”. As to `COc1cnc(-c2ccccn2)nc1Oc1ccc(F)cc1F`, the Potency result is “inactive”. On to `N#C/C(=C/c1ccc(N2CCCCC2)o1)c1cccc(F)c1`, for which the Potency was 8.2 µM (active).

Turning to `COc1ccc(OC)c(C2C=C(c3ccc(C)c(C)c3)Nc3nnnn32)c1` (stereo not drawn), the Potency result was “inactive”. With `CCc1ccc(NC(=O)c2sc3nc(C)c(C(=O)Nc4ccc(C)cc4C)c(-c4ccco4)c3c2N)cc1`, the Potency was 23.1 µM (active). With `CCOC(=O)c1cnc(-n2nc(C)cc2C)nc1NNc1nc(-c2ccccc2)cc(-c2ccccc2)n1`, the Potency entry was “inactive”. Take `CCN(CC)C(=O)c1sc2nc(-c3cccs3)cc(-c3ccc(Cl)cc3)c2c1N`: the Potency was 14 µM (active). For `COC(=O)c1ccccc1NC(=O)C1CC(=O)N(c2ccc(OC)cc2)C1` (stereo not drawn) the value was “inactive”; for `COc1ccccc1/C=C/C=N/n1c(-c2ccc(C)cc2)n[nH]c1=S`, “inactive”; for `O=C(c1cc(-c2ccncc2)nc2ccccc12)N1CCN(c2ccccn2)CC1`, “inactive”. Take `COc1cc(/C=C2/SC(=S)N(CCC(=O)Nc3ccccc3)C2=O)cc(OC)c1OC`: the Potency was 18.4 µM (active). Consider `CN(C)S(=O)(=O)c1ccc(N2CCCC2)c(C(=O)N2CCN(S(=O)(=O)c3ccc(F)c(F)c3)CC2)c1`, for which the Potency entry was “inactive”. For `Nc1c(C(=O)Nc2nc3ccccc3s2)sc2nc(-c3cccs3)ccc12`, the Potency was 18.4 µM (active).

As for `Cc1ccc(CNC(=O)c2ccc3c(c2)NC(=O)C(CS(=O)(=O)Cc2cccc(C)c2)N3)cc1` (stereo not drawn), the Potency is 20.6 µM (active). For the compound `O=C1/C(=C/c2ccc(O)cc2)SC(=S)N1CC1CCCO1` (stereo not drawn), the Potency entry was “inactive”. For the compound `Cc1sc2ncn(CC(=O)NCc3ccccc3)c(=O)c2c1C`, the Potency entry was “inactive”. With `Cc1ccc(/C=N/NC(=O)c2cc(-c3ccccc3)nc3ccccc23)o1`, the Potency result was “inactive”. As to `CCCCOc1ccc(/C=C/C2=CC(C)(C)NC(=S)N2)cc1OCC`, the Potency result is “inactive”. For `CCOC(=O)c1sc(NC(=S)NC(=O)c2ccco2)nc1C` the value was “inactive”; for `COc1ccc(S(=O)(=O)Nc2cccc(-c3ccc4nncn4n3)c2)cc1`, “inactive”. Take `COc1ccc(-c2cnc3c(NC=O)cc(-c4ccccc4)cn23)cc1OC`: the Potency entry is “inactive”.

With `Cc1ccc2nc(NS(=O)(=O)c3ccc(Cl)cc3)c(Nc3ccc(C(=O)O)cc3)nc2c1`, the Potency entry is “inactive”. For `COc1ccc(S(=O)(=O)N2CCCOC2CNC(=O)C(=O)NCCc2ccco2)cc1C` (stereo not drawn) the value was “inactive”; for `Cc1ccc2[nH]c3c(c2c1)CCCC3NC(=O)CCl` (stereo not drawn), “inactive”. In the case of `CCOc1ccccc1N1CC(c2nc3ccccc3n2Cc2c(C)cc(C)cc2C)CC1=O` (stereo not drawn), the Potency entry was “inactive”. Consider `CC(C)OC(=O)c1ccc(NCc2cc(O)ccc2O)cc1Cl`, for which the Potency entry is “inactive”. Turning to `Cc1ccc(N2C(=O)CS/C2=C(\C(Cl)=C(Cl)Cl)[N+](=O)[O-])cc1`, the Potency result is “inactive”. As to `O=C(OCc1ccccc1)c1ccc(NCc2cc(O)ccc2O)cc1`, the Potency result was “inactive”.

In the case of `O=C(/C=C/c1ccccc1)Nc1ncn[nH]1`, the Potency entry is “inactive”. For the compound `Cc1nc(SCC(=O)c2ccccc2)c(C#N)c(-c2ccco2)c1C(=O)NCc1ccco1`, the Potency entry is “inactive”.

In the case of `Cc1cc(NC(=O)/C(C#N)=C/c2ccc(-c3ccc(SC(F)F)cc3)o2)n(-c2ccccc2)n1`, the Potency is 10.3 µM (active). As to `CC(CC(=O)Nc1ccc2c(c1)c(=O)n(C)n2-c1ccccc1F)c1ccccc1` (stereo not drawn), the Potency entry was “inactive”.

In the case of `O=C(Nc1ccc([N+](=O)[O-])cc1)C(Cc1ccccc1)N1C(=O)c2cccc3cccc(c23)C1=O` (stereo not drawn), the Potency is 14 µM (active). Then `CCN(CC)c1ccc2cc(-c3nc(-c4cccs4)no3)c(=O)oc2c1`, with 2.91 µM (active).

As for `Cc1cccc(C)c1OCC(=O)N/N=C/c1ccc2c(c1)OCO2`, the Potency result is “inactive”. As to `O=C(NNC1=Nc2cccc3cccc1c23)c1ccc(Br)cc1`, the Potency is 18.4 µM (active). For `CCOC(=O)N1CCN(/C=C(\C#N)c2nc3ccccc3s2)CC1` the value was 18.4 µM (active); for `COc1ccc(-c2n[nH]c3c2CN(C(=O)c2ccc(OC)c(OC)c2)CC3)cc1`, “inactive”. For `CCCN1C(=O)S/C(=C\c2ccc(N3CCOCC3)o2)C1=O` the value was 4.44 µM (active). Turning to `CCC(C)Sc1cccc(-c2nc3cc(C)ccn3c2NC2CCCCC2)c1` (stereo not drawn), the Potency entry is “inactive”.

`COc1ccc(OCCCC(=O)N2CCN(S(=O)(=O)c3cccc(F)c3)CC2)cc1`: the Potency entry is “inactive”.

Turning to `COc1ccc(S(=O)(=O)Nc2cccc(-c3ccc4nncn4n3)c2)cc1F`, the Potency result is “inactive”. Then `COC(=O)C1CCC(=O)N1C(c1ccc(OC)cc1)c1cc(OC)c(OC)c(OC)c1` (stereo not drawn), with “inactive”; and `Cc1ccc(NC(=O)c2c(C)nc3sc(C(=O)NC4CCCC4)c(N)c3c2-c2ccco2)c(C)c1`, with 20.6 µM (active); and `CC(=O)Nc1ccc(S(=O)(=O)N2CCSc3ccccc32)cc1`, with “inactive”. Turning to `CCCN1C(=O)C(Cc2nc3ccccc3c(=O)n2CC)c2cc(Br)ccc21` (stereo not drawn), the Potency result is “inactive”.

On to `COc1ccc(/C=C2\C(=O)NC(=S)N2C(=O)c2ccc(F)cc2)cc1`, for which the Potency is 8.2 µM (active).

Regarding `CN(C)c1ccc(/C=C2\Oc3ccc(C#Cc4cccc(N)c4)cc3C2=O)cc1`, the Potency was 14 µM (active). Take `N#CC1=C(N)C(C#N)(C#N)[C@H](c2ccoc2)[C@H]2CN(Cc3ccccc3)CC=C12`: the Potency result is “inactive”. In the case of `O=C1c2cccc3c(N4CCCCC4)ccc(c23)C(=O)N1CCO`, the Potency was 17.7 µM (active). For the compound `CC[N+](C)(C(=O)O)/C(=C\c1ccccc1)c1ccnc2ccccc12` (stereo not drawn), the Potency is 18.4 µM (active). As to `COc1ccccc1OCC(=O)NNC(=O)Nc1ccc(Cl)cc1`, the Potency entry was “inactive”. On to `CN(C)c1ccc(/C=C/c2cc(/C=C/c3ccc(N(C)C)cc3)c3ccccc3n2)cc1`, for which the Potency is 6.51 µM (active). Turning to `CC1=CN2C(=N)/C(=C/c3ccc([N+](=O)[O-])o3)C(=O)N=C2S1`, the Potency was 9.94 µM (active).
